Experimental data published in the supplement of paper PMC10849652.
The full data set covers some 8,800 targets. This sample favours those with a hit. About 0.5% of all pairs of compound and target were hits.

Key:
Assay in all cases: log2 fold change, soluble protein after heating vs DMSO (PISA); higher = thermal stabilisation; K562 lysate, 10 uM; active = over 0.2 and 3.5 SD of the protein, either way, in both replicates (recomputed)
[1] = compound: CCCS(=O)(=O)Nc1ccc(F)c(C(=O)c2c[nH]c3ncc(Cl)cc23)c1F
In short: (§1)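 To prepare the extract, K562 pellets were dounce-homogenised in PBS pH 7.4 with 1 mM MgCl2, giving crude material at 1 mg/mL protein. This was treated with 10 μM compound for 30 min, then heated in aliquots for 3 min over 48°C-58°C before pooling and addition of NP-40 to 0.5% at 4°C. Centrifugation at 21,000xg for 90 min left soluble protein in the supernatant, which TMTpro 16plex LC-MS/MS quantified with equalised channel sums. Results are log-two fold changes in thermal stability compared with solvent controls, from duplicates.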

barasertib = compound: CCN(CCCOc1ccc2c(Nc3cc(CC(=O)Nc4cccc(F)c4)[nH]n3)ncnc2c1)CCOP(=O)(O)O [barasertib]
In short: as §1

volasertib = compound: CC[C@@H]1C(=O)N(C)c2cnc(Nc3ccc(C(=O)N[C@H]4CC[C@H](N5CCN(CC6CC6)CC5)CC4)cc3OC)nc2N1C(C)C [volasertib]
In short: as §1

[2] = compound: CCn1c(C(=O)N(C2CC2)C2CC2)cc2c3c(ncn3C)c(Nc3cc(C)n(C)n3)nc21
In short: as §1

[3] = compound: CCn1cc(-c2ccnc3[nH]c(-c4cccc(CN(C)C)c4)cc23)c(-c2ccc(NC(=O)N(C)C)cc2)n1
In short: as §1

[4] = compound: CN1CCC(CNc2ccc3ncc(-c4cccc(OC(F)(F)F)c4)n3n2)CC1
In short: as §1

alvocidib = compound: CN1CC[C@H](c2c(O)cc(O)c3c(=O)cc(-c4ccccc4Cl)oc23)[C@H](O)C1 [alvocidib]
In short: as §1

Tubastatin A = compound: CN1CCc2c(c3ccccc3n2Cc2ccc(C(=O)NO)cc2)C1 [Tubastatin A]
In short: as §1

[5] = compound: CNC(=O)C1=CC=CC=C1NC2=NC(=NC=C2Cl)NC3=C(C=C(C=C3)N4CCOCC4)OC
In short: as §1

[6] = compound: COc1cc2nc(-c3cc(F)ccc3O)nc(N[C@@H]3CNC[C@H]3C(C)(C)O)c2cc1OC
In short: as §1

vemurafenib = compound: CCCS(=O)(=O)Nc1ccc(F)c(C(=O)c2c[nH]c3ncc(-c4ccc(Cl)cc4)cc23)c1F [vemurafenib]
In short: as §1

saracatinib = compound: CN1CCN(CCOc2cc(OC3CCOCC3)c3c(Nc4c(Cl)ccc5c4OCO5)ncnc3c2)CC1 [saracatinib]
In short: as §1

sotrastaurin = compound: CN1CCN(c2nc(C3=C(c4c[nH]c5ccccc45)C(=O)NC3=O)c3ccccc3n2)CC1 [sotrastaurin]
In short: as §1

defactinib = compound: CNC(=O)c1ccc(Nc2ncc(C(F)(F)F)c(NCc3nccnc3N(C)S(C)(=O)=O)n2)cc1 [defactinib]
In short: as §1

[7] = compound: CNc1nc(-c2ccc3c(N)n[nH]c3c2)cc(N2C[C@@H](C(=O)NC3CCCCC3)CC[C@H]2C)n1
In short: as §1

alisertib = compound: COc1cc(Nc2ncc3c(n2)-c2ccc(Cl)cc2C(c2c(F)cccc2OC)=NC3)ccc1C(=O)O [alisertib]
In short: as §1

gefitinib = compound: COc1cc2ncnc(Nc3ccc(F)c(Cl)c3)c2cc1OCCCN1CCOCC1 [gefitinib]
In short: as §1

[8] = compound: CC[C@@H]1C(=O)N(C)c2cnc(Nc3ccc(C(=O)NC4CCN(C)CC4)cc3OC)nc2N1C1CCCC1
In short: as §1

encorafenib = compound: COC(=O)N[C@@H](C)CNc1nccc(-c2cn(C(C)C)nc2-c2cc(Cl)cc(NS(C)(=O)=O)c2F)n1 [encorafenib]
In short: as §1

[9] = compound: COC(=O)[C@H](CCSC)NC(=O)C1=C(C=C(C=C1)NC[C@H](CS)N)C2=CC=CC=C2
In short: as §1

Measured: log2 fold change

POM121C (UniProt A8CG34)
Sequence of UniProt A8CG34 (A8CG34 whole entry, looked up): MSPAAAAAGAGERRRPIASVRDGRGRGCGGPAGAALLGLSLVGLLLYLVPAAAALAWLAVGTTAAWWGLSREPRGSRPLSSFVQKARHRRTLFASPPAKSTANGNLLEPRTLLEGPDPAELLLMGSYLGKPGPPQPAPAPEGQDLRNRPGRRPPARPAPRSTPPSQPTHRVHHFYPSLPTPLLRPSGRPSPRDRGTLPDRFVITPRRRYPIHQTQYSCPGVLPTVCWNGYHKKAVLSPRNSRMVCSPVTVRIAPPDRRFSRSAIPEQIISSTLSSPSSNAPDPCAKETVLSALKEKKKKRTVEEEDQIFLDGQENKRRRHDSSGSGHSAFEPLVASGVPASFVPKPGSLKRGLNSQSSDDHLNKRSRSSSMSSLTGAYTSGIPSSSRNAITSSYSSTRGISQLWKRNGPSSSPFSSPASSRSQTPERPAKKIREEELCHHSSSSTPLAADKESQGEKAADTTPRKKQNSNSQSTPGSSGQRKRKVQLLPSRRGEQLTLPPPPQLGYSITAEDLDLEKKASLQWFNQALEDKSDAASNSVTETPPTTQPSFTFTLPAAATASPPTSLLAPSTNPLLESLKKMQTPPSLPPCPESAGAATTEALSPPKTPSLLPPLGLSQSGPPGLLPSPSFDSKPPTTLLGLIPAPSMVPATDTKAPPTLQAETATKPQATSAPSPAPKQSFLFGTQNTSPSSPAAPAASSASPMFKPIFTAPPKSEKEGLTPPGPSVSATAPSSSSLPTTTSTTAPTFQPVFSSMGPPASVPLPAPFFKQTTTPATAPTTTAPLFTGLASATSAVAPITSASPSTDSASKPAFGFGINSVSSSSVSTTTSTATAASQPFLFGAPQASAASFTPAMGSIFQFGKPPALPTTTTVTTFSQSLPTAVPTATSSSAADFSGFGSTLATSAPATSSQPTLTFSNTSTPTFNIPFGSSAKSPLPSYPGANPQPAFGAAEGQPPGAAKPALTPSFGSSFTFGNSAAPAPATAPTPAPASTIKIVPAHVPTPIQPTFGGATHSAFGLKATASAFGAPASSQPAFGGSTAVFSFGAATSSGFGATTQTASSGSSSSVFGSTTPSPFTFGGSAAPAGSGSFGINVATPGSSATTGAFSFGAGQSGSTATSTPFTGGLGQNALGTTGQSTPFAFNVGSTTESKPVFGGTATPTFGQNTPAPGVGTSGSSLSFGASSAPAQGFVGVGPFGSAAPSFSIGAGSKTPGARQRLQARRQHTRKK
inactive: [1] -0.037 | barasertib 0.201 | volasertib -0.101 | [2] 0.045 | [3] 0.146 | [4] 0.158 | alvocidib -0.089 | Tubastatin A 0.124 | [5] 0.069 | [6] -0.076

PEX2 (UniProt P28328)
inactive: vemurafenib 0.079 | [1] -0.047 | barasertib 0.174 | volasertib 0.024 | [2] 0.052 | [3] 0.011 | [4] 0.024 | saracatinib -0.086 | sotrastaurin 0.036 | alvocidib -0.041 | Tubastatin A -0.104 | [5] 0.172 | defactinib 0.181 | [7] 0.118 | alisertib 0.115 | [6] 0.116 | gefitinib -0.372

PIK3CD (UniProt O00329)
inactive: vemurafenib -0.094 | [1] 0.005 | barasertib -0.046 | volasertib -0.015 | [2] 0.072 | [3] -0.109 | [4] 0.398 | saracatinib -0.04 | sotrastaurin 0.023 | alvocidib -0.105 | Tubastatin A 0.012 | [5] 0.021 | defactinib 0.052 | [7] -0.047 | alisertib -0.027 | [6] 0.027

PMS1 (UniProt P54277)
inactive: vemurafenib 0.037 | barasertib 0.193 | [8] 0.019 | [2] -0.028 | [3] -0.01 | [4] -0.051 | saracatinib 0.016 | sotrastaurin -0.002 | alvocidib -0.038 | Tubastatin A -0.046 | [5] -0.008 | defactinib 0 | [7] -0.039 | encorafenib 0.046 | [9] 0.022 | alisertib -0.01 | gefitinib 0.049

PRR4 (UniProt Q16378)
Sequence of UniProt Q16378 (Q16378 whole entry, looked up): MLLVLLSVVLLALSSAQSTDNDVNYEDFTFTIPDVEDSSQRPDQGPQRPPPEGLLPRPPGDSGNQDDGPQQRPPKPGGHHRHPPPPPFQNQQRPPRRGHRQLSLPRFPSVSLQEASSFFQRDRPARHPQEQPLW
active: [4] -1.21
inactive: vemurafenib 0.367 | [1] 0.038 | [8] -0.21 | volasertib -0.046 | [2] -0.005 | [3] 0.358 | alvocidib -0.033 | Tubastatin A 0.181 | [5] 0.215 | defactinib 0.08 | encorafenib -0.396 | [9] 0.126 | alisertib 0.075 | [6] -0.011 | gefitinib 0.026

PIM1 isoform 2 (UniProt P11309)
active: [4] 1.46 | sotrastaurin 0.593
inactive: vemurafenib -0.061 | barasertib 0.139 | [8] 0.002 | [2] 0.073 | [3] -0.068 | saracatinib 0 | alvocidib 0.217 | Tubastatin A -0.204 | [5] 0.052 | defactinib 0.035 | [7] -0.152 | encorafenib -0.007 | [9] 0.038 | alisertib -0.017 | gefitinib 0.003

PDIA4, A0A499FI48
inactive: [4] -0.33 | saracatinib 0.03 | sotrastaurin -0.048 | alvocidib 0.336 | [7] -0.003
active: [3] 1.69

PPP2R5C isoform 2 (UniProt Q13362)
Sequence of UniProt Q13362 (Q13362 whole entry, looked up): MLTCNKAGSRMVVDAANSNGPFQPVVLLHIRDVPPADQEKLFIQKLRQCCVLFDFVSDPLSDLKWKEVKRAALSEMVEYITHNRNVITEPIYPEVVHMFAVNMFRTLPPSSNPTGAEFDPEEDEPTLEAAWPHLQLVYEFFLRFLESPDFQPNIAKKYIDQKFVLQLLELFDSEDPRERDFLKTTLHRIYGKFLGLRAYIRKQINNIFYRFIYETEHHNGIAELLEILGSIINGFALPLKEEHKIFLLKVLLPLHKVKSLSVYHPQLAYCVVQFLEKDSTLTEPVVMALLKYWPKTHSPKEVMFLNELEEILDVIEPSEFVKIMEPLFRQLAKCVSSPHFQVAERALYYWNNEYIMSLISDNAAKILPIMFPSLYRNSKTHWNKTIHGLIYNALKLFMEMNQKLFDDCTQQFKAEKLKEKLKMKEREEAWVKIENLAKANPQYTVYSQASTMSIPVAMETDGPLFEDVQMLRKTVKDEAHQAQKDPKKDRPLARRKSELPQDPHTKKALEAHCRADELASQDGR
inactive: vemurafenib 0.014 | barasertib -0.267 | [2] -0.081 | [3] -0.023 | [4] -0.033 | saracatinib 0.014 | sotrastaurin 0.134 | alvocidib -0.004 | Tubastatin A 0.044 | [5] -0.028 | defactinib -0.024 | [7] 0.001 | alisertib 0.058 | gefitinib -0.062

PCLAF (UniProt Q15004)
Sequence of UniProt Q15004 (Q15004 whole entry, looked up): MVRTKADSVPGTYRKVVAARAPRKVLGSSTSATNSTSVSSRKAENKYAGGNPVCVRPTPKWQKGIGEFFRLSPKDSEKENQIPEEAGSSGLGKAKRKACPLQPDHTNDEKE
inactive: vemurafenib -0.016 | barasertib -0.068 | [8] 0.057 | [2] -0.033 | [3] -0.067 | [4] 0.121 | saracatinib -0.013 | sotrastaurin 0.011 | alvocidib -0.005 | Tubastatin A 0.041 | [5] 0.017 | defactinib 0.014 | [7] 0.056 | encorafenib 0.005 | [9] -0.077 | alisertib -0.097 | gefitinib 0.001

PHKG1 isoform 2 (UniProt Q16816)
Sequence of UniProt Q16816 (Q16816 whole entry, looked up): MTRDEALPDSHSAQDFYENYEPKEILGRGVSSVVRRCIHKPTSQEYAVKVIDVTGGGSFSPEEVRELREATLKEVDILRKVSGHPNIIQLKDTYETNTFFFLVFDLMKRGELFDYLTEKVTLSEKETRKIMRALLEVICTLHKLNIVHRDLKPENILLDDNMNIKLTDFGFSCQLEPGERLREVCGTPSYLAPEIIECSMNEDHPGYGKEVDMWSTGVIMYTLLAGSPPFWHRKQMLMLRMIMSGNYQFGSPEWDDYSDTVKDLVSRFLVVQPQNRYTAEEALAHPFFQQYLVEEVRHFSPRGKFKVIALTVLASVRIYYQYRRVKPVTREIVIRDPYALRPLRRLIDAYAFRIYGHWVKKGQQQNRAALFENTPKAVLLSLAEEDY
inactive: vemurafenib -0.197 | [1] -0.037 | [8] -0.062 | volasertib 0.033 | [2] 0.054 | [4] 0.64 | saracatinib 0.177 | sotrastaurin -0.269 | alvocidib -0.057 | Tubastatin A 0.053 | defactinib 0.196 | [7] -0.118 | encorafenib 0.123 | [9] -0.078 | alisertib -0.185 | [6] 0.763 | gefitinib 0.202
active: [3] -0.867 | [5] 0.929

NA (UniProt Q4G0T1)
Sequence of UniProt Q4G0T1 (Q4G0T1 whole entry, looked up): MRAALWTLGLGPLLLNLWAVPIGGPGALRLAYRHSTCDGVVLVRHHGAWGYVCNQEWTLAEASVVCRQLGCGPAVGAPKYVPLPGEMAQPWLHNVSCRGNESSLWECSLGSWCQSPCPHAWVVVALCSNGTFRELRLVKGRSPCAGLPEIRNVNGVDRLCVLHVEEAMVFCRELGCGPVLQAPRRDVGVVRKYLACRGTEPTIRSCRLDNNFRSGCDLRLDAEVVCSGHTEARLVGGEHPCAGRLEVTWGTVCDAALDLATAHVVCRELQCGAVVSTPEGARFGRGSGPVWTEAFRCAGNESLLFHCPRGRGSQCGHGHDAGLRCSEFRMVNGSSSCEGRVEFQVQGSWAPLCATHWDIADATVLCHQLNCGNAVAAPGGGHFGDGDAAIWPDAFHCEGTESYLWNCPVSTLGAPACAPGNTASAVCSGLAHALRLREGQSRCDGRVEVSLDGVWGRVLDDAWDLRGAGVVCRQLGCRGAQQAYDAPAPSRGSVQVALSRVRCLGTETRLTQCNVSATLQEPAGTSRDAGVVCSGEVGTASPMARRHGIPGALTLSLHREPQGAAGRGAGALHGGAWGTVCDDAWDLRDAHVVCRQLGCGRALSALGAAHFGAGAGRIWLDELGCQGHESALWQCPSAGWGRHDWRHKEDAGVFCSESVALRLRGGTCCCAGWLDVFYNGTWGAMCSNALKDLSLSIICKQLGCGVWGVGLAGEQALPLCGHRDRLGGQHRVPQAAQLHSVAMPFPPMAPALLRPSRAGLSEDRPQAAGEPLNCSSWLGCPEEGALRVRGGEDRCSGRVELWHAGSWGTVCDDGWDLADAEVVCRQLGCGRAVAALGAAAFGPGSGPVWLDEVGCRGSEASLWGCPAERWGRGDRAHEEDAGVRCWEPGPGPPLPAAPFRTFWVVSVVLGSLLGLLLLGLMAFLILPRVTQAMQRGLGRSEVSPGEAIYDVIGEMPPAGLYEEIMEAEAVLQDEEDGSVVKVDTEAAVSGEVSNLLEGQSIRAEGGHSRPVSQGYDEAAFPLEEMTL
inactive: [2] 0.032 | [3] 0.022 | [4] 0.026 | saracatinib -0.033 | sotrastaurin 0.129 | alvocidib -0.132 | Tubastatin A -0.272 | [5] -0.115 | [7] -0.062

PPIC (UniProt P45877)
Sequence of UniProt P45877 (P45877 whole entry, looked up): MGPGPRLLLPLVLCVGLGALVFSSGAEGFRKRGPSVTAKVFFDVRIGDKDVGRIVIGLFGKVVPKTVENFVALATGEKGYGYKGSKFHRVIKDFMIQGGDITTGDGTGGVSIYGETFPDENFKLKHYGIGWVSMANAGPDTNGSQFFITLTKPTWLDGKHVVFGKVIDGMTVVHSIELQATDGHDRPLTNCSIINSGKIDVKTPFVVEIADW
inactive: vemurafenib -0.009 | barasertib 0.203 | [2] 0.078 | [3] -0.112 | [4] 0.124 | saracatinib -0.004 | alvocidib -0.031 | Tubastatin A 0.089 | [5] 0.024 | defactinib 0.077 | [7] -0.052 | alisertib 0.004 | gefitinib 0.103
active: sotrastaurin -0.453

PNPLA4 (UniProt P41247)
Sequence of UniProt P41247 (P41247 whole entry, looked up): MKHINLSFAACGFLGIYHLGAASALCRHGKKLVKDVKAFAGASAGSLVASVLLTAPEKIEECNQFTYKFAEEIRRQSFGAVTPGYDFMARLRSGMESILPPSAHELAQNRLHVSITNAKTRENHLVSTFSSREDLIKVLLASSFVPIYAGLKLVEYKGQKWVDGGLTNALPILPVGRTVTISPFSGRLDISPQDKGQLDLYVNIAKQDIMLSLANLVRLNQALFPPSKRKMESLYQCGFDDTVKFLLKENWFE
inactive: vemurafenib 0.098 | [8] 0.002 | [2] -0.111 | [3] 0.165 | [4] 0.414 | saracatinib 0.009 | sotrastaurin -0.013 | alvocidib 0.074 | Tubastatin A 0.147 | defactinib -0.148 | [7] -0.17 | encorafenib -0.076 | [9] 0.125

PCBP2 (UniProt F8W0G4)
inactive: vemurafenib 0.121 | barasertib 0.035 | [8] -0.253 | [2] -0.066 | saracatinib 0.005 | Tubastatin A -0.009 | [5] 0.01 | defactinib 0.044 | [7] 0.033 | encorafenib 0.125 | [9] -0.006 | alisertib 0.192 | gefitinib 0.028

PIK3CG (UniProt P48736)
Sequence of UniProt P48736 (P48736 whole entry, looked up): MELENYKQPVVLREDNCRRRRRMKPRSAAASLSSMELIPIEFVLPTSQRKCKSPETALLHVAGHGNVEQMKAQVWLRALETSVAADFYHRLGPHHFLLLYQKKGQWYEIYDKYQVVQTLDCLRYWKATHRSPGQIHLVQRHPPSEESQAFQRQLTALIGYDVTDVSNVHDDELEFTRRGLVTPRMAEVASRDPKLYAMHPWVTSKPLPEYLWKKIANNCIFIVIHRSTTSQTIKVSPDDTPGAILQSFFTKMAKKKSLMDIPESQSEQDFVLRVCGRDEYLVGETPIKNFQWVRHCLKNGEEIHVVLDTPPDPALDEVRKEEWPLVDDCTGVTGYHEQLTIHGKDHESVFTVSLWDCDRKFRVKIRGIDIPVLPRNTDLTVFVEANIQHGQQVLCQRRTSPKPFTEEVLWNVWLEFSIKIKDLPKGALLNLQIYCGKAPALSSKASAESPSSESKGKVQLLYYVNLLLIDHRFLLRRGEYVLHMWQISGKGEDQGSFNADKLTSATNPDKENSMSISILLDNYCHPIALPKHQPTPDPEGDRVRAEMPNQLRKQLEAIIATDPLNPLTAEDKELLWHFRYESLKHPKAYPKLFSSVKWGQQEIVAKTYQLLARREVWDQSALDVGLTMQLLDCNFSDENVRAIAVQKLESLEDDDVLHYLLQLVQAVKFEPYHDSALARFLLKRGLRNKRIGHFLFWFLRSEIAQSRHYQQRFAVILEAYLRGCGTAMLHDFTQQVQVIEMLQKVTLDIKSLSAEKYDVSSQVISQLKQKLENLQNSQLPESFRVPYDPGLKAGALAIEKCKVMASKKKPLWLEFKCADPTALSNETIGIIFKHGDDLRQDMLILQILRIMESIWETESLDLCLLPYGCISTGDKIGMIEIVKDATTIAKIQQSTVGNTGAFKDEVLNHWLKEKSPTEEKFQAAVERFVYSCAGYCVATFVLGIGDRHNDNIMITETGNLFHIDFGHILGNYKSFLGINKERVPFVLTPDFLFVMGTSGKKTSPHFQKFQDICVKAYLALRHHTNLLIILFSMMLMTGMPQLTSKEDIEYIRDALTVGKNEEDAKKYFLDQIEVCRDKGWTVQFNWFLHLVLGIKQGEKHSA
inactive: vemurafenib 0.028 | barasertib 0.046 | [8] 0.004 | [2] 0.006 | saracatinib 0.028 | sotrastaurin 0.051 | alvocidib -0.033 | Tubastatin A -0.044 | [5] 0.04 | defactinib 0.009 | [7] -0.015 | encorafenib 0.046 | [9] 0.041 | alisertib 0.001
active: [3] -0.276 | [4] 0.289
